Inconclusive results are not listed. Activity calls are given as the source filed them. Unless noted, the call rests on the fitted dose curve; in most records, active means well fitted curve in the direction sought with a large enough effect in the repeat runs; inconclusive means weak or mixed curves; inactive means no such curve, though single readings can be large; an effect the other way counts as inactive or inconclusive. Where a SMILES comes first, the peptide text is derived from it. [ ]: non-standard residue; d: D form. pGlu = O=C1CC[C@@H](C(=O)O)N1
How the values were obtained:
[1] = A CellTox Green Cytotoxicity Assay to monitor cytotoxicity in HEK293 cells - 32 hour (AID 1224881); further: nearly all actives have a fitted effect of over 40% in size
Summary of the method: (§1)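 Homogeneous no-lysis format: HEK293 cell suspension mixed with CellTox Green reagent, seeded, incubated 5 h at 37 C/5% CO2, then dosed by pintool with compound in DMSO.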

[2] = A CellTox Green Cytotoxicity Assay to monitor cytotoxicity in HepG2 cells - 0 hour (AID 1224882); further: nearly all actives have a fitted effect of over 35% in size
Summary of the method: (§2)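 Fluorescent DNA-binding dye, 600 HepG2 cells/well, 5 h preincubation then compound in DMSO; same plates read at 0–40 h, 37 C.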

[3] = A CellTox Green Cytotoxicity Assay to monitor cytotoxicity in HepG2 cells - 32 hour (AID 1224883); further: nearly all actives have a fitted effect of over 50% in size
Summary of the method: as §2

[4] = A CellTox Green Cytotoxicity Assay to monitor cytotoxicity in HEK293 cells - 8 hour (AID 1224884); further: nearly all actives have a fitted effect of over 35% in size
Summary of the method: as §1

[5] = qHTS RealTime-Glo MT Cell Viability Assay in HepG2 cells - 16 hour (AID 1224885); further: nearly all actives have a fitted effect of over 50% in size
Summary of the method: (§3)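 Compound treatment began 5 h after plating HepG2 cells (600/well) with NanoLuc luciferase and prosubstrate. Plates stayed at 37 C for 40 h; luminescence was captured at six time points, 0 h through 40 h.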

[6] = qHTS RealTime-Glo MT Cell Viability Assay in HEK293 cells - 24 hour (AID 1224886); further: top concentration of the series differs between compounds; nearly all actives have a fitted effect of over 50% in size
Summary of the method: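 Quantitative high-throughput screen of the Tox21 10K library in HEK293: cells and RealTime-Glo reagents plated together, compound added at 5 h, luminescence monitored through 40 h at 37 C.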

[7] = qHTS RealTime-Glo MT Cell Viability Assay in HEK293 cells - 8 hour (AID 1224887); further: top concentration of the series differs between compounds; nearly all actives have a fitted effect of over 50% in size
Summary of the method: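 Measured as luminescence from the same continuously cultured HEK293 wells at successive time points (0, 8, 16, 24, 32, 40 h) after compound addition. Reagent present from seeding; dosing at 5 h; incubation 37 C.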

[8] = A CellTox Green Cytotoxicity Assay to monitor cytotoxicity in HEK293 cells - 16 hour (AID 1224888); further: nearly all actives have a fitted effect of over 35% in size
Summary of the method: as §1

[9] = qHTS RealTime-Glo MT Cell Viability Assay in HepG2 cells - 0 hour (AID 1224889); further: nearly all actives have a fitted effect of over 50% in size
Summary of the method: as §3

[10] = A CellTox Green Cytotoxicity Assay to monitor cytotoxicity in HepG2 cells - 8 hour (AID 1224890); further: nearly all actives have a fitted effect of over 45% in size
Summary of the method: as §2

[11] = qHTS assay to identify small molecule antagonists of the estrogen receptor alpha (ER-alpha) signaling pathway using the BG1 cell line in the presence of 0.1 nM 17-beta-estradiol - cell viability counter screen (AID 1259241); further: nearly all actives have a fitted effect of over 40% in size
Summary of the method: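 VM7Luc4E2, 4,000 cells/well, phenol red-free medium + 10% charcoal-stripped FBS; 24 hr plating; cpd + 0.1 nM E2 final, 22 hr 37C/5% CO2; CellTiter-Fluor 30 min, fluorescence.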

[12] = qHTS assay to identify small molecule antagonists of the androgen receptor (AR) signaling pathway using the MDA cell line in the presence of 0.5 nM R1881 - cell viability counter screen (AID 1259242); further: nearly all actives have a fitted effect of over 45% in size
Summary of the method: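 Human breast carcinoma MDA-kb2 cells, cultured without CO2, receive compounds alongside 0.5 nM (final) R1881 agonist. After 16 hr at 37C, viability is taken as live-cell protease signal.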

[13] = target: Androgen receptor (Homo sapiens) (UniProt P10275); test: qHTS assay to identify small molecule antagonists of the androgen receptor (AR) signaling pathway using the MDA cell line in the presence of 0.5 nM R1881 (AID 1259243); further: nearly all actives have a fitted effect of over 50% in size
Sequence of Androgen receptor (Homo sapiens) (P10275 whole entry, looked up): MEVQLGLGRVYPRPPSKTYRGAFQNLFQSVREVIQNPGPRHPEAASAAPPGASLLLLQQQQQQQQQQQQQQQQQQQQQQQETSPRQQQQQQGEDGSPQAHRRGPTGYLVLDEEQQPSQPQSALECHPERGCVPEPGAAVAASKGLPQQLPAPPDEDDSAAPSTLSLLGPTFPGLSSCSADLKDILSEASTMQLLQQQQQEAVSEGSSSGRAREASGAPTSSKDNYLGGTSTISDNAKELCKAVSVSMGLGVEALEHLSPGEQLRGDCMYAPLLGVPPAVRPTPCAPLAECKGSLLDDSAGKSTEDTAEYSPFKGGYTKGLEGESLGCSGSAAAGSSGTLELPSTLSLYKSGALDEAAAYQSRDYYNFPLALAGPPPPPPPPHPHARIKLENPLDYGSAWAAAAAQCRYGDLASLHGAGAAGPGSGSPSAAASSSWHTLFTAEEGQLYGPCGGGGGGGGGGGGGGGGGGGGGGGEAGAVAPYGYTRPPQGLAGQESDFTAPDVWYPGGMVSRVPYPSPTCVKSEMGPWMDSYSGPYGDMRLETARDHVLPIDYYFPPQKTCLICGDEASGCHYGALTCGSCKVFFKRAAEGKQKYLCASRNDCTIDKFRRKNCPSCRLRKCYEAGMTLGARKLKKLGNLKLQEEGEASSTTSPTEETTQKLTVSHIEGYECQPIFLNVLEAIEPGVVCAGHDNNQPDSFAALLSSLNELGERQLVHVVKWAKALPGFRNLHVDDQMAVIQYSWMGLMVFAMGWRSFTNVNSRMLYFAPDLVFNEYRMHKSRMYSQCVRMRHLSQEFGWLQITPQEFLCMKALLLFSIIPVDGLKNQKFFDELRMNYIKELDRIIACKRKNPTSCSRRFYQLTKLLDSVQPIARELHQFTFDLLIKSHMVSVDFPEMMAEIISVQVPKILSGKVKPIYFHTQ
Summary of the method: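 Cells: MDA-kb2 (MMTV-luc). Stimulus: 0.5 nM R1881. Time: 16 hr, 37C, no CO2. Detection: ONE-Glo luminescence after 30 min at RT.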

[14] = target: Estrogen receptor (Homo sapiens) (UniProt P03372); test: qHTS assay to identify small molecule antagonists of the estrogen receptor alpha (ER-alpha) signaling pathway using the BG1 cell line in the presence of 0.1 nM 17-beta-estradiol (AID 1259244); further: nearly all actives have a fitted effect of over 50% in size
Sequence of Estrogen receptor (Homo sapiens) (P03372 whole entry, looked up): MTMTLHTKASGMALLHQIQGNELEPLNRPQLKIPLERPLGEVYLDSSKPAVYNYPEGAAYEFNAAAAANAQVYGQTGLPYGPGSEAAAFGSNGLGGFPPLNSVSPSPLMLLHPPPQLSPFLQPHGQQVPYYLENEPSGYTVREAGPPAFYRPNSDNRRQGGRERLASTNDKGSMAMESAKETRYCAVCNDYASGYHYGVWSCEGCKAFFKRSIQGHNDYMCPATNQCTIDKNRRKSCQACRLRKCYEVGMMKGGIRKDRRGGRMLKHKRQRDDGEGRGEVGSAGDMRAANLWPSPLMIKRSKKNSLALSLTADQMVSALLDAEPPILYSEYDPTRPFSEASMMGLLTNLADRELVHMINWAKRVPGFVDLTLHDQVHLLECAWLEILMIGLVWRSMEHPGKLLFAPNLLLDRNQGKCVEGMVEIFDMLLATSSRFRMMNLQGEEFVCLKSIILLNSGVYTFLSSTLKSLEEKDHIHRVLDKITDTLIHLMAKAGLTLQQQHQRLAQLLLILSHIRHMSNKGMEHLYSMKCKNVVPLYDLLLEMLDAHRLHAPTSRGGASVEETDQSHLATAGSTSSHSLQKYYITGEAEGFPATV
Summary of the method: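 Seeding of stripped-serum-adapted VM7Luc4E2 cells, 24 h attachment, compound transfer, then 0.1 nM final 17beta-estradiol; after 22 h incubation, ONE-Glo reagent and luminescence reading.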

[15] = qHTS assay to identify small molecule HDAC inhibitors (AID 1259364);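 further: wild-type HCT-116 cells with endogenous class I/II HDAC activity; top concentration of the series differs between compounds; nearly all actives have a fitted effect of over 45% in size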
Summary of the method: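 After a 2 hr compound incubation (37C, 5% CO2), HCT-116 cells seeded at 1,500/well the day before received HDAC-Glo reagent; signal read as luminescence after 30 min at room temperature.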

[16] = qHTS assay to identify small molecule HDAC inhibitors - cell viability counter screen (AID 1259365)
Summary of the method: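 Luminescence from CellTiter-Glo, developed 30min at room temperature, reports viability of wild-type HCT-116 cells treated 2hr with compounds at 37 C and 5% CO2 after overnight plating.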

[17] = qHTS assay to identify small molecule agonists of the sonic hedgehog signaling (Shh) pathway - cell viability counter screen (AID 1259366); further: nearly all actives have a fitted effect of over 50% in size
Summary of the method: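 Cytotoxicity counter screen run in the same wells as the Shh reporter assay. NIH/3T3 cells carrying a Gli1 response element–driven luciferase were treated with DMSO-dissolved compounds for 24hr, and live-cell protease activity was measured with CellTiter-Fluor.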

[18] = qHTS assay to identify small molecule agonists of the sonic hedgehog signaling (Shh) pathway (AID 1259368; calls by dose curve;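 further: NIH/3T3-derived 3T3Gli1-Luc cells carrying a stable Gli1-driven firefly luciferase reporter; series mostly up to about 92 µM; nearly all actives have a fitted effect of over 15% in size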)
Summary of the method: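 Stable NIH/3T3 Gli1-Luc reporter clone; 24 hr cpd exposure after a 4 hr settling period; luminescence endpoint.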

[19] = qHTS assay to identify small molecule antagonists of the sonic hedgehog signaling (Shh) pathway - cell viability counter screen (AID 1259367); further: nearly all actives have a fitted effect of over 55% in size
Summary of the method: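 CellTiter-Fluor signal in conditioned medium-stimulated 3T3 Gli1-Luc cells, 23 hr compound exposure, 37C.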

[20] = qHTS assay to identify small molecule phospholipidosis (PLD) inducers (AID 1259344; active means well fitted curve in the direction sought with a large enough effect; an effect the other way counts as inactive or inconclusive)
Summary of the method: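 Accumulated phospholipid, stained red by LipidTOX during 24 h compound treatment of HepG2 cells at 37 C, is quantified from images as pit number and intensity, normalised per cell using Hoechst-stained nuclei.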

Measured: Potency

CCCCCCCC1CCCC1=O (stereo unspecified)
not listed: [19] | [20]
inactive: all other assays above

Nc1ccn([C@@H]2O[C@H](CO)[C@@H](O)[C@@H]2O)c(=O)n1
not listed: [13] | [20]
inactive: all other assays above

CCOc1ccc2nc(S(N)(=O)=O)sc2c1
not listed: [13] | [16]
inactive: all other assays above

CCCc1ncc(C[n+]2ccccc2C)c(N)n1
not listed: [13] | [14]
inactive: all other assays above

O=C(CO)[C@@H](O)[C@H](O)[C@H](O)CO
not listed: [13]
inactive: all other assays above

C1CCC2=NCCCN2CC1
not listed: [13] | [14] | [20]
inactive: all other assays above

CN(C)CCN(C)CCN(C)C
not listed: [13] | [16] | [20]
inactive: all other assays above

C[C@@H]1CCC[C@H](C)N1
not listed: [13] | [14] | [16] | [19]
inactive: all other assays above

CCNC(=O)[C@@H]1CCCN1C(=O)[C@H](CCCN=C(N)N)NC(=O)[C@H](CC(C)C)NC(=O)CNC(=O)[C@H](Cc1ccc(O)cc1)NC(=O)[C@H](CO)NC(=O)[C@H](Cc1c[nH]c2ccccc12)NC(=O)[C@H](Cc1cnc[nH]1)NC(=O)[C@@H]1CCC(=O)N1 ([pGlu]HWSYGLRP-NHEt)
not listed: [13] | [20]
inactive: all other assays above

O=S(=O)(O)c1cccc(S(=O)(=O)O)c1
not listed: [16] | [20]
inactive: all other assays above

O=[N+]([O-])c1ccc(/C=N\O)o1
not listed: [13] | [14] | [16]
inactive: all other assays above

CC(C)=CCC/C(C)=C/C#N
not listed: [13] | [16] | [20]
inactive: all other assays above

O=C1NC(=O)C2CC=CCC12 (stereo unspecified)
not listed: [13] | [14] | [20]
inactive: all other assays above

CNCC(O)c1ccc(O)c(O)c1 (stereo unspecified)
not listed: [13] | [20]
inactive: all other assays above

Source: PubChem BioAssay (Tox21)
